Assay results: PubChem BioAssay (NCATS)
“And” between values parts separate entries of the source, which are not always exact repeats. Equal values may be shown once. Records with an inconclusive call do not appear. Where a structure was tested more than once in an assay, its records may differ in their call. The source made the active and inactive calls. Unless noted, calls follow the shape of the dose curve; as a rule, active = well fitted curve in the direction sought with a large enough effect; inconclusive = small, poorly fitted or top-dose-only effect, or another doubt; inactive = no such curve, though single readings can be large; an effect the other way counts as inactive or inconclusive.

How the values were obtained:
[1] = qHTS assay for measurement of the activity of small molecule inhibitors on Zika virus induced Caspase-3 activity in human iPSC derived neural progenitor cells (hNPCs) (AID 1224857); also: % of control where 0% means no effect; nearly all actives have a fitted effect of over 65% in size
In short: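 Cells were plated at 350 per well and grown 16 to 20 hours. Compound pretreatment lasted one hour, after which ZIKV (2 FFU/cell) was added for 6 hours. Percent inhibition was normalized between uninfected and infected controls.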

[2] = qHTS assay for measurement of the activity of small molecule inhibitors on Zika virus induced Caspase-3 activity in human astrocytoma cells (AID 1224859);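 also: plate controls were ZIKV-infected untreated cells for no effect and uninfected cells for full effect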
In short: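 Percent inhibition of virus-induced caspase-3/7 signal is calculated against uninfected and ZIKV-infected control cells. Cells are SNB-19, infected at 2 FFU/cell for 6 h after 1 h compound exposure.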

[3] = qHTS assay to identify small molecule inhibitors of chordoma cells - UCH-1 (AID 1259355); also: % is scaled to controls: 0 for no effect and ±100 for the full control effect; nearly all actives have a fitted effect of over 55% in size
In short: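 A 48hr growth-inhibition format: each drug tested at 15 concentrations together with added auranofin, camptothecin, doxorubicin, rubitecan and topotecan, with cell viability quantified as CellTiter-Glo luminescence.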

[4] = qHTS assay to identify small molecule inhibitors of chordoma cells - UCH-2 (AID 1259356); also: % is scaled to controls: 0 for no effect and ±100 for the full control effect
[5] = P-glycoprotein substrates identified in KB-8-5-11 adenocarcinoma cell line, qHTS therapeutic library screen (AID 1346987); also: nearly all actives have a fitted effect of over 65% in size; also: potency is read from the fitted curve at half-maximal effect
In short: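 In this qHTS, P-gp-rich KB-8-5-11 cells received library compounds across a concentration range. Viability was quantified by luminescence after 72 h at 37 degree C.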

[6] = P-glycoprotein substrates identified in KB-3-1 adenocarcinoma cell line, qHTS therapeutic library screen (AID 1346986); settings: KB-3-1 parental cells viability, CellTiter-Glo, 72 h; at 44.5 µM (top of the series) unless noted; also: nearly all actives have a fitted effect of over 60% in size
In short: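 Using luminescence to quantify ATP, parental and P-gp-overexpressing KB cells were compared after 72 h compound titration. KB-8-5-11 was also run with the P-gp inhibitor tariquidar.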

[7] = Identifying Small Molecule Inhibitors of Pancreatic Cancer Stem Cells (SN12C, Adherent) (AID 1259358);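 also: cell survival measured after 48 h of compound exposure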
In short: (§1)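 After a 4 h attachment period, compounds were pinned into wells and cultures held 48 h under standard incubator conditions. Viability was then measured as CellTiter-Glo luminescence following 10 min at room temperature.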

[8] = Identifying Small Molecule Inhibitors of Pancreatic Cancer Stem Cells (A278, Adherent) (AID 1259361);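 also: viability read after 48 h compound exposure; 100% = DMSO-treated cells and 0% = cell-free media-only wells; nearly all actives have a fitted effect of over 35% in size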
In short: as §1

[9] = NS1 protein of Zika virus - qHTS assay to identify small molecule inhibitors in human HEK 293 cells (AID 1347053);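 also: plate controls were infected untreated cells for no effect and uninfected cells for full effect; nearly all actives have a fitted effect of over 55% in size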
In short: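 Compound-treated (1 h pre-infection) HEK 293 cells infected with ZIKV MR766, MOI = 0.5; after 24 h at 37 C, NS1 read by TR-FRET; data normalized to uninfected and infected controls.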

[10] = molecular target: T1, Tyrosine-protein phosphatase non-receptor type substrate 1 (Homo sapiens) + Leukocyte surface antigen CD47 (Homo sapiens) (UniProt P78324+Q08722); experiment: CD47-SIRPalpha protein protein interaction - LANCE assay qHTS validation (AID 1347057; active = well fitted curve in the direction sought with a large enough effect in the signal ratio, with a control signal flat, not every such curve was filed as active; the % refers to the signal ratio; also: 0% is about no effect)
T1 sequence (P78324 whole entry, looked up, the tested form may be a part): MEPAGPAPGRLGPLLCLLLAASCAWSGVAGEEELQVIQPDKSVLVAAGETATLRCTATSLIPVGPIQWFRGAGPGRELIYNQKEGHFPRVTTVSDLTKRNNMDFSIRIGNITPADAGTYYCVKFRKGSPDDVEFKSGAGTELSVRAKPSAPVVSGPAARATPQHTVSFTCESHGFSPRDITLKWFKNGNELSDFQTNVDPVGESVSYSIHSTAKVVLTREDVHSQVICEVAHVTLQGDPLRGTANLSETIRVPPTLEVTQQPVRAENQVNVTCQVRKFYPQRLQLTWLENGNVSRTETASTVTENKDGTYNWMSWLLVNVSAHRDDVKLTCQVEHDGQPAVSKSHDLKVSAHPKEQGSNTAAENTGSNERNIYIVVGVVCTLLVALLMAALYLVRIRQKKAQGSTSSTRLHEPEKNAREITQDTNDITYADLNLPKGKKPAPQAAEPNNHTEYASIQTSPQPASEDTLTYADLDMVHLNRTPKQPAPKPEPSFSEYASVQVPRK
T1 sequence (Q08722 whole entry, looked up, the tested form may be a part): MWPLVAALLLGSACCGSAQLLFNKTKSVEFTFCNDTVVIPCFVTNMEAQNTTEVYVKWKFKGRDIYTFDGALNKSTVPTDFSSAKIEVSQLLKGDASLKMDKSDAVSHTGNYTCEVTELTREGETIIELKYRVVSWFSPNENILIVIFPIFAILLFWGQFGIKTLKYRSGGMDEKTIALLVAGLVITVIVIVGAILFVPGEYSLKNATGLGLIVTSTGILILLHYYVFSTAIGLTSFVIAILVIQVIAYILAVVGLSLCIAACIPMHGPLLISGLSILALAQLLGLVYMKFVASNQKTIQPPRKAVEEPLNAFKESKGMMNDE
In short: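 Inhibition of soluble CD47/SIRPalpha ectodomain association by titrated compounds, measured as 665/615 nm time-resolved FRET ratio after sequential 30 min room-temperature incubations.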

[11] = molecular target: T1, Tyrosine-protein phosphatase non-receptor type substrate 1 (Homo sapiens) + Leukocyte surface antigen CD47 (Homo sapiens); experiment: CD47-SIRPalpha protein protein interaction - HTRF assay qHTS validation (AID 1347058; active = well fitted curve in the direction sought with a large enough effect in the signal ratio, not every such curve was filed as active; the % refers to the signal ratio; also: 0% is about no effect)
In short: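 Soluble extracellular domains (6His-CD47, Avi-tag-biotinylated SIRPalpha) in PBS pH 7.4 with 0.05% IGEPAL CA-630. Compounds were preincubated 30 min at RT with CD47 and anti-His-Eu, then SIRPalpha and SAV-XL665 were added. TR-FRET 665/615 ratio.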

[12] = Natriuretic polypeptide receptor (hNpr1) antagonism - Pilot counterscreen GloSensor control cell line (AID 1347045; calls by dose curve; also: % is scaled to controls: 0 for no effect and ±100 for the full control effect)
In short: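 HEK293 cGMP-sensor cells; 2% GloSensor reagent 2 h RT; LOPAC compounds in 1:5 titrations 30-50 min; 50 uM SNP 20 min; luminescence pre-read and post-read.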

[13] = molecular target: Atrial natriuretic peptide receptor 1 (Homo sapiens) (UniProt P16066); experiment: Natriuretic polypeptide receptor (hNpr1) antagonism - Pilot screen (AID 1347049; calls by dose curve;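 also: HEK293 cells with hNpr1 and GloSensor cGMP luciferase stimulated by 0.1 nM hNppA; agonist-evoked cGMP luminescence read 20 min after hNppA addition; % is scaled to controls: 0 for no effect and ±100 for the full control effect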)
Chain of Atrial natriuretic peptide receptor 1 (Homo sapiens) (P16066 whole entry, looked up): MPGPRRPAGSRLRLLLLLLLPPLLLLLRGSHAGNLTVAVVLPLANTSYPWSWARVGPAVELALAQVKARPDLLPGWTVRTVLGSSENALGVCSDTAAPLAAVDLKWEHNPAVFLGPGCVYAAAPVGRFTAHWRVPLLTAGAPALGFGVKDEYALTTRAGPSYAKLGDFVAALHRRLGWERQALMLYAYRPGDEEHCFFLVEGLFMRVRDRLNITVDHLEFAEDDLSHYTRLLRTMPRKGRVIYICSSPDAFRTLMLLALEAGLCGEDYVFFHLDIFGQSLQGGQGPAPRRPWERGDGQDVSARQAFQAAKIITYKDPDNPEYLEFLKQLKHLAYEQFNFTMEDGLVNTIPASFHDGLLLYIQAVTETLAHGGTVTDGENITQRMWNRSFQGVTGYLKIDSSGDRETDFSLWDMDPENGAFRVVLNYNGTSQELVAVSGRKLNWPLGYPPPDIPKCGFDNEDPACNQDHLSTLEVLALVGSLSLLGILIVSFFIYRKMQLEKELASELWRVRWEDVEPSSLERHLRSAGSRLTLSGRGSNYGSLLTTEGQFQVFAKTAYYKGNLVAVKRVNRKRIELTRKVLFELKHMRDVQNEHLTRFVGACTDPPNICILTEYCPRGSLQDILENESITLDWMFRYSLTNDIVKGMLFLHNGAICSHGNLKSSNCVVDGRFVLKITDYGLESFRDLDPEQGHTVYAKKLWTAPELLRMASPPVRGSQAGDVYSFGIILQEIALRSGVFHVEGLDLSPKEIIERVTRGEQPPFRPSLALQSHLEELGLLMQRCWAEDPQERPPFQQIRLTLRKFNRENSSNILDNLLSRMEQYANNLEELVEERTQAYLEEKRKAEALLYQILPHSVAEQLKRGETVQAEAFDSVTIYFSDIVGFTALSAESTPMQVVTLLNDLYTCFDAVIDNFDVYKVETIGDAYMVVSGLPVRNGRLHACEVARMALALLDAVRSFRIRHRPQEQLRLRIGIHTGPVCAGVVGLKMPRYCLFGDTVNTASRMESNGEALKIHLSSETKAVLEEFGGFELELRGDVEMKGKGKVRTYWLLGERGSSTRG
In short: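 Cells expressing receptor plus cGMP biosensor are seeded and incubated overnight at 37C, then loaded with GloSensor reagent (2% final) at room temperature for 2 h. Library compounds go on for 30 min. A pre-read precedes agonist (hNppA, 0.1 nM final) and a 20-min readout.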

[14] = Identifying Small Molecule Inhibitors of Pancreatic Cancer Stem Cells (SN12C, Spheroid) (AID 1259360);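 also: 100% = DMSO-treated cells and 0% = wells without cells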
In short: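 Viability is scored by CellTiter-Glo luminescence 48 h after dosing, expressed as percent activity against vehicle and no-cell references. Spheroid formats rely on cells cultured 14 days in stem cell media beforehand.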

[15] = Identifying Small Molecule Inhibitors of Pancreatic Cancer Stem Cells (Panc1, Adherent) (AID 1259362); settings: Potency: viability;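 also: compound exposure lasted 48 h before the viability read; plate controls were DMSO-treated cells for no effect and cell-free media wells for full effect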
In short: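 Adherent (2D) versus sphere (3D) formats; spheres generated 14 d in SCM beforehand. Compound transferred by pin tool after 4 h, 48 h incubation, CellTiter-Glo endpoint.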

O=C1NS(=O)(=O)c2ccccc21
inactive: outcome [1] | outcome [2] | Potency [3] | outcome [4] | Potency [5]

COc1ccc2cc1Oc1ccc(cc1)C[C@H]1c3c(cc4c(c3Oc3cc5c(cc3OC)CCN(C)[C@@H]5C2)OCO4)CCN1C
inactive: outcome [1] | outcome [2] | activity, negative = inhibition [3] -13.6% [at 1.88 µM] | outcome [4]
active: Potency [5] 20.6 µM

COc1ccc2[nH]c(S(=O)Cc3ncc(C)c(OC)c3C)nc2n1 (centres undefined)
inactive: outcome [1] | outcome [2] | Potency [3] | outcome [4] | outcome [6] | Potency [5]

CC1(C)OC(=O)NC1=O
inactive: outcome [1] | outcome [2] | Potency [3] | outcome [4] | Potency [5]

N[C@@H](CSCCCO)C(=O)O
inactive: outcome [1] | outcome [2] | Potency [3] | outcome [4] | Potency [5]

NC(=O)c1ncn([C@@H]2O[C@H](CO)[C@@H](O)[C@H]2O)c1N
inactive: outcome [1] | outcome [2] | Potency [3] | outcome [4] | outcome [7] | IC50 (viability decrease) [8] | Potency [5] | Potency [9]

[O-][n+]1cccc(CO)c1
inactive: outcome [1] | outcome [2] | Potency [3] | outcome [4] | Potency [5]

Cc1cc(C(C#N)c2ccc(Cl)cc2)c(Cl)cc1NC(=O)c1cc(I)cc(I)c1O (centres undefined)
16.4 µM (active) and inactive: Potency [5]
inactive: outcome [1] | outcome [2] | Potency [3] | outcome [4] | outcome [6] | Potency [9]

CCCOC(=O)c1ccccc1
inactive: outcome [1] | outcome [2] | Potency [3] | outcome [4] | Potency [5]

Cc1ccc(C(C)C)cc2c(C)ccc1-2
inactive: outcome [1] | outcome [2] | Potency [3] | outcome [4] | Potency [5]

C[C@H](N)[C@H](O)c1cccc(O)c1
inactive: outcome [1] | outcome [2] | Potency [3] | outcome [4] | Potency [5]

Nc1ccc(S(=O)(=O)Nc2nccs2)cc1
inactive: outcome [1] | outcome [2] | Potency [3] | outcome [4] | outcome [6] | Potency [5] | Potency [9]

O=c1[nH]cnc2c1ncn2[C@@H]1O[C@H](CO)[C@@H](O)[C@H]1O
inactive: outcome [1] | outcome [2] | Potency [3] | outcome [4] | outcome [6] | Potency [5]

O=C(Oc1ccccc1C(=O)O)c1ccccc1O
inactive: outcome [1] | outcome [2] | Potency [3] | outcome [4] | Potency [5]

C[C@@H]1CN(c2c(F)c(F)c3c(=O)c(C(=O)O)cn(C4CC4)c3c2F)C[C@H](C)N1
inactive: outcome [1] | outcome [2] | Potency [3] | outcome [4] | outcome [6] inactive [at 9.29 µM] | Potency [5] | Potency [9]

CC(=O)NC(Cc1ccccc1)C(=O)O (centres undefined)
inactive: outcome [1] | outcome [2] | Potency [3] | outcome [4] | Potency [5]

COC(=O)[C@H]1[C@H]2C[C@@H]3c4[nH]c5cc(OC)ccc5c4CCN3C[C@H]2C[C@@H](OC(=O)COc2ccc(OC)cc2)[C@@H]1OC
inactive: outcome [1] | outcome [2] | Potency [3] | outcome [4]

CN1CCC[C@@H]1Cc1c[nH]c2ccc(CCS(=O)(=O)c3ccccc3)cc12
inactive: outcome [1] | outcome [2] | Potency [3] | outcome [4] | outcome [6] | Potency [5] | outcome [10] | outcome [11]

COc1ccc(Cl)cc1C(=O)NCCc1ccc(S(=O)(=O)NC(=O)NC2CCCCC2)cc1
inactive: outcome [1] | outcome [2] | Potency [3] | outcome [4] | outcome [6] | Potency [5] | outcome [12] | outcome [13] | Potency [9] | outcome [10] | outcome [11]

Cc1cc(O)cc2c1O[C@](C)(CCC[C@H](C)CCC[C@H](C)CCCC(C)C)CC2
inactive: outcome [1] | outcome [2] | Potency [3] | outcome [4] | Potency [5]

CCCCN1CCCC[C@H]1C(=O)Nc1c(C)cccc1C
inactive: outcome [1] | outcome [2] | Potency [3] | outcome [4] | outcome [6] | Potency [5]

Oc1cn2c(n1)Nc1ccc(Cl)c(Cl)c1C2
active: Potency [5] 18.4 nM and 20.6 nM
inactive: outcome [1] | outcome [2] | Potency [3] | outcome [4] | outcome [7] | outcome [14] | IC50 (viability decrease) [8] | Potency [15] | Potency [9]

COc1ccc(S(=O)(=O)Nc2nnc(CC(C)C)s2)cc1
inactive: outcome [1] | outcome [2] | Potency [3] | outcome [4] | Potency [5]

CCN(CC)CCNC(=O)c1c(C)[nH]c(/C=C2\C(=O)Nc3ccc(F)cc32)c1C
inactive: outcome [1] | outcome [2] | Potency [3]

CNC(=O)Oc1ccc2c(c1)[C@]1(C)CCN(C)[C@@H]1N2C
inactive: outcome [1] | outcome [2] | Potency [3] | outcome [4] | outcome [6] | Potency [5] | outcome [12] | outcome [10]

C[C@@H]1C[C@H]2[C@@H]3C[C@H](F)C4=CC(=O)C=C[C@]4(C)[C@@]3(F)[C@@H](O)C[C@]2(C)[C@@]1(O)C(=O)CO
inactive: outcome [1] | outcome [2] | Potency [3] | outcome [4] | outcome [6] | Potency [5] | Potency [9]

CCN(CC)CCNC(=O)c1cc(Cl)c(N)cc1OC
inactive: outcome [1] | outcome [2] | Potency [3] | outcome [4] | outcome [6] | Potency [5] | outcome [12] | outcome [13] | Potency [9] | outcome [10] | outcome [11]

COc1cc(C(=O)N2CCOCC2)cc(OC)c1OC
inactive: outcome [1] | outcome [2] | Potency [3] | outcome [4] | Potency [5]

CCC(=O)Nc1ccc(O)cc1
inactive: outcome [1] | outcome [2] | Potency [3] | outcome [4] | Potency [5]
